The values below come from PubChem BioAssay AID485346 (Sanford-Burnham Center for Chemical Genomics, 2010).

Out of some 330,000 compounds screened, about 10,000 (3%) were called active.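 The calls were made as follows: active = inhibition of at least 50% at 8 µM in the primary screen; inactive = the rest.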 Only a selection was taken, and actives are over-represented in it overall.

Chain of Protein Mdm4 (Homo sapiens) + E3 ubiquitin-protein ligase Mdm2 (Homo sapiens) (O15151 whole entry, looked up): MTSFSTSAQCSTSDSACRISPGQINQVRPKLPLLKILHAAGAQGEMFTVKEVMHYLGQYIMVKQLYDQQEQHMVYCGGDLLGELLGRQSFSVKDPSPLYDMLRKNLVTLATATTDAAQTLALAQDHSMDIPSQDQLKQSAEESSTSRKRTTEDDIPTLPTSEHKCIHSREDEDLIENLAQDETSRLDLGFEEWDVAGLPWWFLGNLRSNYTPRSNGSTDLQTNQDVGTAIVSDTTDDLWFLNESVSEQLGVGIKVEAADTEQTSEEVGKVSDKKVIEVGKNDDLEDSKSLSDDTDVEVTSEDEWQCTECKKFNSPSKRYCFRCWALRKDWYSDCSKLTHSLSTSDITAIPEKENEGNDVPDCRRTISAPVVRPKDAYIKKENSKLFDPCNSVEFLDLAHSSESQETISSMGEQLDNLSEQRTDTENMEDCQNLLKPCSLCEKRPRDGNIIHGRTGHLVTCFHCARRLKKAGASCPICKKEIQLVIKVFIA
Chain of Protein Mdm4 (Homo sapiens) + E3 ubiquitin-protein ligase Mdm2 (Homo sapiens) (Q00987 whole entry, looked up): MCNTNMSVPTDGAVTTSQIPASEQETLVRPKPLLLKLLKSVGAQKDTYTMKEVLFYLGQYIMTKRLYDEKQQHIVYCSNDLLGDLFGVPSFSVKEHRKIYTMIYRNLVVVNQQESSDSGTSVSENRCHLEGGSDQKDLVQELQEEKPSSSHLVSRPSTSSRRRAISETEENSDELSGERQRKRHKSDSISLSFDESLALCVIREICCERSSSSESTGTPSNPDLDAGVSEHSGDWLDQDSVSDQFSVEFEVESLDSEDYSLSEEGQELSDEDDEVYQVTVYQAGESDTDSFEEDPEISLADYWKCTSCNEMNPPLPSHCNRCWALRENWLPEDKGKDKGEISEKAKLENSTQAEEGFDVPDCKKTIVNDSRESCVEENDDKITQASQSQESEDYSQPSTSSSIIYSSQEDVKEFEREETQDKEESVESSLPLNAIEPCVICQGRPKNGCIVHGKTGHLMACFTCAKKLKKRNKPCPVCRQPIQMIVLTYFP

The test has as its target Protein Mdm4 (Homo sapiens) + E3 ubiquitin-protein ligase Mdm2 (Homo sapiens) (UniProt O15151+Q00987). The test can be described thus: inhibitors of human Mdm2-MdmX association, primary screen, cell-based, luminescence, split luciferase, SaOS-2, uHTS (AID 485346). As to conditions: SaOS-2 split-luciferase Mdm2/MdmX complementation, at 8 µM, stronger effect = higher value.
`O=C(Cc1cccc2ccccc12)NNC(=O)Nc1ccc(Cl)cc1`: the inhibition was -10% (inactive).
In the case of `CC(NC(=O)c1ccc(N2CCNCC2)c([N+](=O)[O-])c1)C12CC3CC(CC(C3)C1)C2` (stereo not drawn), the inhibition was 101% (active).
Turning to `CC1=C(C)CC(C(=O)NNC(=O)c2csc3c2CCC(C(C)(C)C)C3)C(C(=O)O)C1` (stereo not drawn), the inhibition is 7.93% (inactive).
Regarding `COc1ccc(CNC(=O)C2CCCC2)cc1`, the inhibition was 1.84% (inactive).
Under `COC(=O)Cc1ccc(OCC(=O)NC2CCCC2)cc1` stands 8.06% (inactive); under `O=C(CN1C(=O)NC(Cc2c[nH]c3ccccc23)C1=O)Nc1ccccc1C(F)(F)F` (stereo not drawn), -9.67% (inactive); under `O=C(Nc1ccncc1)c1ccc(Cl)c([N+](=O)[O-])c1`, 6.79% (inactive).
For the compound `CCn1nc(C)c(CNC(=O)C2CCC(=O)N(Cc3cccc(F)c3)C2)c1C` (stereo not drawn), the inhibition is 28.2% (inactive).
As for `CC(=O)NCCc1ccc(S(=O)(=O)Nc2ccc(C)c(S(=O)(=O)N3CCOCC3)c2)cc1`, the inhibition is 2.62% (inactive).
As to `CC(=O)c1ccc(Oc2cc(C)nc(-n3nc(C)cc3C)n2)cc1`, the inhibition was 59.2% (active).
As to `CCc1cc2cc(OC)ccc2nc1SCC(=O)Nc1cc(OC)c(OC)cc1C(=O)O`, the inhibition was 17% (inactive).
As for `CO[C@@H]1[C@@H](OC(N)=O)[C@@H](O)C(Oc2ccc3c(O)c(NC(=O)c4ccc(O)c(CC=C(C)C)c4)c(=O)oc3c2C)OC1(C)C` (stereo partly drawn), the inhibition is 20.1% (inactive).
With `CCCc1cc(=O)[nH]c(SCC(=O)Nc2ccc(C(=O)Nc3ccccc3OC)cc2)n1`, the inhibition is 21.4% (inactive).
Turning to `CC1=C(C(N)=O)C(c2ccc(Br)cc2)n2ncnc2N1` (stereo not drawn), the inhibition was 5.41% (inactive).
For `CCOC(=O)c1ccc(NC(=O)c2c(NCc3ccccc3)[nH]c(=O)[nH]c2=O)cc1`, the inhibition was 73.2% (active).
Turning to `c1ccc2c(c1)C(=NC1CCCCC1)NC2=NC1CCCCC1`, the inhibition is 94.3% (active).
The value for `CC(=O)c1cc(CN2CCC(C(=O)Nc3cccc(-c4cscn4)c3)CC2)cs1` was 19.1% (inactive).
With `O=C(CC1SC(N2CCCC2)=NC1=O)Nc1ccc(C(=O)NCCc2ccc(F)cc2)cc1` (stereo not drawn), the inhibition was 33.7% (inactive).
As for `CCOCCCNC(=O)C1(O)c2cc(Br)ccc2NC(=O)N1c1ccc(C)c(C)c1` (stereo not drawn), the inhibition is 18.7% (inactive).
The value for `CS(=O)(=O)c1ccc(Cl)c(NC(=O)COC(=O)c2ncc(Cl)c(Cl)c2Cl)c1` was 13.8% (inactive); that for `CN(C)/C=C/c1c(C#N)c(=O)ncn1Cc1ccccc1` was 13.9% (inactive); that for `CC(=O)Nc1ccc(NC(=O)C(NS(=O)(=O)c2ccc3c(c2)OCCO3)C(C)C)cc1` (stereo not drawn) was 1.24% (inactive).
On to `O=C1CSc2ccc(S(=O)(=O)NCc3ccccc3)cc2N1`, for which the inhibition is -3.1% (inactive).
For the compound `CCOC(=O)C(Sc1ncc(C#N)c(N)n1)C(C)C` (stereo not drawn), the inhibition is 15.2% (inactive).
With `CCCCCCCCCCOC(=O)Cn1c(COc2ccc(C)cc2)[n+](C)c2ccccc21`, the inhibition was 91.9% (active).
Take `COc1ccccc1CNS(=O)(=O)c1cc(C(=O)NCc2ccccn2)c(Cl)cc1Cl`: the inhibition is -21.7% (inactive).
With `O=C(C1=C[C@H](c2coc3ccccc3c2=O)C[C@H](OCc2ccc(CO)cc2)O1)N1CCN(Cc2ccccc2)CC1`, the inhibition was 8.82% (inactive).
In the case of `COC(=O)CSC1=C(C#N)C(c2ccccc2OC)C(C(=O)OC)C(=O)N1` (stereo not drawn), the inhibition is 15.2% (inactive).
Under `COc1cccc(OC)c1C(=O)Nc1sc2c(c1C(N)=O)CCCC2` stands 19% (inactive); under `C=CCC(CC=C)(C(N)=O)c1ccccc1`, 11.4% (inactive).
For `O=C(COc1ccc(Cl)cc1)Nc1ccc2oc(=O)ccc2c1`, the inhibition was -1.06% (inactive).
Under `COc1ccc(CNC2CCCCC2)cc1` stands 7.1% (inactive); under `C=CCN1CC(C)/C(=N\O)CC1C` (stereo not drawn), 24.4% (inactive); under `CCc1ccc(N(CC)c2ncnc3nc[nH]c23)cc1`, 63% (active).
As to `CC(=O)Nc1ccc(NC(=O)C(C)OC(=O)c2ccccc2C(=O)c2ccc(Cl)c([N+](=O)[O-])c2)cc1` (stereo not drawn), the inhibition is 98.6% (active).
Regarding `O=C(Nc1ccc(N2C(=O)c3cccc4cccc(c34)C2=O)cc1)c1ccc(N2CCCCC2)c([N+](=O)[O-])c1`, the inhibition is -6.66% (inactive).
In the case of `CCS(=O)(=O)c1ccc2c(c1)N(S(=O)(=O)c1ccccc1)CC(C(=O)O)O2` (stereo not drawn), the inhibition was -32% (inactive).
As to `COC(C[C@@H](O)[C@H](C)[C@H](O)COCc1ccccc1)OC`, the inhibition is 26.1% (inactive).
Take `O=C(Cc1ccc(S(=O)(=O)N2CCOCC2)s1)NCCOc1ccccc1F`: the inhibition is 11.2% (inactive).
Consider `CC(C)CN1CCNC(=O)C1CC(=O)N(C)CC1CCOCC1` (stereo not drawn), for which the inhibition was 11.5% (inactive).
Regarding `CC1CCC2CCCCC2N1C(=O)c1cc([N+](=O)[O-])cc([N+](=O)[O-])c1` (stereo not drawn), the inhibition is 5.25% (inactive).
With `COc1cc(OC)c2ccc(=O)oc2c1C(CCN1CCN(c2ccccc2)CC1)c1ccc2c(c1)OCO2` (stereo not drawn), the inhibition is 42.4% (inactive).
Under `O=C1CCC[C@@H]2CC(N3CCCCC3)C[C@@H]3CCN1[C@H]23` (stereo partly drawn) stands -0.366% (inactive).
Consider `COC(=O)c1ccc(COc2ccc(/C=N/NC(=O)C(=O)Nc3ccc(OC)cc3)cc2OC)o1`, for which the inhibition was 36.6% (inactive).
Under `COc1ccc(CNC(=O)C(c2ccc(O)cc2)N(Cc2ccco2)C(=O)c2snc(C(N)=O)c2N)cc1` (stereo not drawn) stands 54.5% (active); under `O=C(NCC1CCCO1)c1ccc2ccccc2n1` (stereo not drawn), -19.2% (inactive); under `O=C(NN1C(=O)C2C(C1=O)C1C=CC2C12CC2)c1ccccc1Cl` (stereo not drawn), 4.22% (inactive).
As to `Cc1nc2ccccc2nc(C)c1=NOCc1ccc(Cl)cc1Cl`, the inhibition is 22.9% (inactive).
Under `O=C(COC(=O)c1cccnc1Cl)Nc1ccc(S(=O)(=O)N2CCOCC2)cc1` stands 5.66% (inactive); under `COc1ccc(N(CC(=O)NC2CCCCCCC2)S(=O)(=O)c2c(C)nn(C)c2C)cc1`, -2% (inactive); under `OC(CNCc1ccc2c(c1)OCO2)COc1ccccc1` (stereo not drawn), -15.2% (inactive).
`CCN(C(=O)Cc1c(C(=O)O)n(CC)c2ccccc12)c1ccccc1C`: the inhibition is 13.2% (inactive).
As to `CC(=O)N1CCN(CC(=O)Nc2ccc(SC(F)F)cc2)CC1`, the inhibition is -2.95% (inactive).
For the compound `CC[C@]1(O)CC2CN(CCc3c([nH]c4ccccc34)[C@@](C(=O)OC)(c3cc4c(cc3OC)N(C=O)[C@H]3[C@@](O)(C(=O)OC)[C@H](OC(C)=O)[C@]5(CC)C=CCN6CC[C@]43[C@@H]65)C2)C1` (stereo partly drawn), the inhibition was 67.5% (active).
Under `O=C(CCc1ccccc1Cl)Nc1ccc(S(=O)(=O)Nc2nccs2)cc1` stands 7.38% (inactive); under `CCN(CC)CCn1cnc2c1c(=O)n(CCOC(=O)c1cc(OC)c(OC)c(OC)c1)c(=O)n2C`, 11.6% (inactive); under `Oc1ccccc1N1CCN(c2ncnc3sc(-c4ccccc4)cc23)CC1`, 81.3% (active).
Take `COC(=O)C1=C(Nc2ccc(C)cc2)C=C(C)C(C(=O)OC)C1c1ccc(F)cc1` (stereo not drawn): the inhibition was 50.9% (active).
Consider `Cc1ccc(-c2cc(=O)[nH]c(NCc3ccccc3)n2)cc1`, for which the inhibition was -3.28% (inactive).
As to `CCCc1ccc(C(=O)COC(=O)CN2C(=O)NC3(CCCCC3C)C2=O)cc1` (stereo not drawn), the inhibition is 11.7% (inactive).
Turning to `Cc1nn(Cc2ccc(Cl)cc2)c(Cl)c1/C=N/NC(=O)c1cccnc1`, the inhibition is -2.65% (inactive).
For `CN(Cc1ccccc1)CC(O)COc1ccc(CNCc2cc3ccccc3s2)cc1` (stereo not drawn), the inhibition was 51.9% (active).
Regarding `CC(=NC1CCN(Cc2ccccc2)CC1)c1c(O)[nH]c(=O)[nH]c1=O`, the inhibition is 10.7% (inactive).
In the case of `CCc1ccc(C(=O)N2CCN(S(=O)(=O)c3sc(C(=O)O)c(C)c3C(=O)O)CC2)cc1`, the inhibition is -9.23% (inactive).
Regarding `O=C(NCC1CCCO1)c1cc2c([nH]c3ccccc32)c(-c2ccc(F)cc2)n1` (stereo not drawn), the inhibition is 69.3% (active).
As to `CC1CCN(C(=O)c2cc3nc(C4CC4)cc(C(F)(F)F)n3n2)CC1`, the inhibition was 0.061% (inactive).
As to `COn1c(=O)c(=O)n(OC)c2ccccc21`, the inhibition was -14.5% (inactive).
Take `C=CCNC(=O)/C=C/c1ccc(C(C)C)cc1`: the inhibition was -111% (inactive).
In the case of `Fc1ccc(CNc2nc3ccccc3n3nnnc23)cc1`, the inhibition was 54% (active).
With `Cn1nc(-c2ccccc2)c(CO)c1Sc1ccccc1`, the inhibition was 8.85% (inactive).
For `COc1ccccc1/C=N/Nc1nc(C)c(C(C)=O)s1`, the inhibition was -49.5% (inactive).
In the case of `O=C(COC(=O)Cc1ccccc1F)NCCc1ccccc1`, the inhibition was 6.62% (inactive).
In the case of `COc1ccc(C)c(Cn2c(-c3nonc3N)nc3ccccc32)c1`, the inhibition is 45.6% (inactive).
As for `CCOC(=O)C1=C(C)N=c2s/c(=C\C(=O)OC)c(=O)n2C1c1ccc(OC)cc1` (stereo not drawn), the inhibition is 12.2% (inactive).
Turning to `COc1ccc(N2CCN(S(=O)(=O)CCNC(=O)C34CC5CC(CC(C5)C3)C4)CC2)cc1`, the inhibition is 17.2% (inactive).
The value for `O=C(COC(=O)/C=C/c1cn(-c2ccccc2)nc1-c1cccnc1)Nc1ccc(Cl)cc1Cl` was 61.3% (active); that for `c1ccc(C2c3[nH]c4ccccc4c3CCN2Cc2cccn2-c2cccnc2)nc1` (stereo not drawn) was 5.09% (inactive); that for `COc1ccccc1N1CCN(C(=O)c2cc(=O)c3cc(C)cc(C)c3o2)CC1` was 63.5% (active).
In the case of `CSc1nnc2ccc(-c3ccc(C)cc3)nn12`, the inhibition is 34.9% (inactive).
The value for `CCCCNc1c(-c2cccc(Sc3ccc(OC)cc3)c2)nc2ccccn12` was 78.3% (active); that for `COCCCNc1nc2c(-c3cccc(C(F)(F)F)c3)nnn2c2ccccc12` was 17.3% (inactive); that for `CC[C@]1(C(=O)OC)[C@H]2C(=O)N(C)C(=O)[C@H]2[C@H]2CN(C)C(=NCc3ccccc3)N21` was 15.5% (inactive).
For `CCc1[nH]nc(C(=O)N2CCCC(CNS(=O)(=O)c3cccs3)C2)c1C` (stereo not drawn), the inhibition was 7.22% (inactive).
For the compound `CCOC(=O)C1=CN(Cc2ccc(Br)cc2)S(=O)(=O)NC1C` (stereo not drawn), the inhibition was 12.1% (inactive).
In the case of `N/C(=N\OC(=O)N1c2ccccc2Sc2ccccc21)c1ccc(Br)cc1`, the inhibition is 53.2% (active).
`COc1cc(N)c(Cl)cc1C(=O)OCC(=O)c1ccc2c(c1)NC(=O)CO2`: the inhibition is 18.8% (inactive).
Regarding `COc1ccccc1NC(=O)/C=C/C(N)=O`, the inhibition was 6.78% (inactive).
As to `COC(=O)Cn1c(=NC(=O)c2cc(OC)c(OC)c(OC)c2)sc2cc(OC)ccc21`, the inhibition was 34.7% (inactive).

A word on the inhibition: it is the relative decrease from the control value, in per cent.
